Measurements published in PubChem BioAssay (NCATS).
Inconclusive results are not listed. Calls of active or inactive are those of the source. Calls come from the whole dose curve; as a rule, active = well fitted inhibition curve with a large enough effect; inconclusive = small, poorly fitted or top-dose-only effect; inactive = flat fitted curve, though single readings scatter. Where a SMILES comes first, the peptide text is derived from it.

Columns and labels:
CRL-7250 = normal cell line; assay: Cytotoxic Profiling of Annotated Libraries Using Quantitative High-Throughput Screening (AID 1296008); conditions: Five cell lines viability, CellTiter-Glo ATP luminescence, 48-72 h; max response: active compounds read low; for max response: % is set by controls: 0 for no effect and ±100 for the full control effect
Procedure, shortened: (§1)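 Cytotoxicity was measured as CellTiter-Glo ATP luminescence, read after 10 min at room temperature. Compound treatment of the cells lasted 48 or 72 hr at 37 degrees Celsius in a qHTS format.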

HEK293 = assay: as above; conditions: Five cell lines viability, CellTiter-Glo ATP luminescence, 48-72 h; max response: active compounds read low
Procedure, shortened: as §1

HaCat [1] = assay: as above; conditions: Five cell lines viability, CellTiter-Glo ATP luminescence, 48-72 h; max response: active compounds read low
Procedure, shortened: as §1

KB-3-1 = assay: as above; conditions: Five cell lines viability, CellTiter-Glo ATP luminescence, 48-72 h; max response: active compounds read low
Procedure, shortened: as §1

NIH3T3 = assay: as above; conditions: Five cell lines viability, CellTiter-Glo ATP luminescence, 48-72 h; max response: active compounds read low
Procedure, shortened: as §1

HACAT [2] = assay: qHTS assay to identify novel small-molecules to repurpose for Merkel cell carcinoma treatment (AID 1296009); conditions: MCC and control cell lines, CellTiter-Glo viability, 72 h; at 44.8 µM (top of the series) unless noted
Procedure, shortened: (§2)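 Cell viability measured by CellTiter-Glo following 72 hr compound treatment at 37 degree celsius, with NPC and MIPE libraries tested in 8- and 11-point concentration series.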

HEK293T = assay: as above; conditions: MCC and control cell lines, CellTiter-Glo viability, 72 h; series mostly up to 44.8 µM
Procedure, shortened: as §2
Note: nearly all actives have a fitted effect of over 60% in size.

C[C@@H](O)[C@H](N)C(=O)N1CCC[C@H]1C(=O)N1CCC[C@H]1C(=O)N[C@H](C(N)=O)[C@@H](C)O (H-TPPT-NH2)
inactive: outcome (CRL-7250) | outcome (HEK293) | outcome (HaCat [1]) | outcome (KB-3-1) | outcome (NIH3T3) | outcome (HACAT [2]) inactive [at 9.27 µM] | outcome (HEK293T) inactive [at 9.27 µM]

COc1cc2c(cc1O)C1(Cc3ccc4c(c3C1=O)OCO4)N(C)CC2 (stereo unspecified)
inactive: max response (CRL-7250) 3.99% | outcome (HEK293) | outcome (HaCat [1]) | max response (KB-3-1) 1.1% | outcome (NIH3T3) | outcome (HACAT [2]) | Potency (HEK293T)

CCOc1nc2cccc(C(=O)OCc3oc(=O)oc3C)c2n1Cc1ccc(-c2ccccc2-c2noc(O)n2)cc1
inactive: outcome (CRL-7250) | outcome (HEK293) | outcome (HaCat [1]) | outcome (KB-3-1) | outcome (NIH3T3) | outcome (HACAT [2]) | Potency (HEK293T)

CC(=O)N[C@H]1CCN(c2ccc(C3=NOC(CN[S+](=O)([O-])C(C)C)C3)cc2F)C1 (stereo partly specified)
inactive: max response (CRL-7250) 3.89% | outcome (HEK293) | outcome (HaCat [1]) | max response (KB-3-1) -0.511% | outcome (NIH3T3) | outcome (HACAT [2]) | Potency (HEK293T)

C/C=C(\C)C(=O)O[C@@H]1CC2[C@@H](CC=C3C[C@@H](O[C@H]4C[C@H](OC)[C@H](O[C@H]5C[C@H](OC)[C@H](O[C@H]6C[C@H](OC)[C@H](O[C@H]7C[C@@H](OC)[C@H](O[C@@H]8O[C@H](CO)[C@@H](O)[C@H](O)[C@H]8O)[C@@H](C)O7)[C@@H](C)O6)[C@@H](C)O5)[C@@H](C)O4)CC[C@@]32C)[C@@]2(O)CC[C@H](C(C)=O)[C@@]12C (stereo partly specified)
inactive: max response (CRL-7250) 2.31% | outcome (HEK293) | outcome (HaCat [1]) | max response (KB-3-1) -8.02% | max response (NIH3T3) 0.771% | outcome (HACAT [2]) inactive [at 9.27 µM] | outcome (HEK293T) inactive [at 9.27 µM]

CC(C)C1(O[C@@H]2O[C@H](CO)[C@@H](O)[C@H](O)[C@H]2O)CC=C(CO)CC1 (stereo partly specified)
inactive: outcome (CRL-7250) | outcome (HEK293) | outcome (HaCat [1]) | max response (KB-3-1) -0.585% | max response (NIH3T3) 0.631% | outcome (HACAT [2]) | Potency (HEK293T)

CCn1nnnc1NCc1ccc(C(C)C)cc1
inactive: outcome (CRL-7250) | outcome (HEK293) | outcome (HaCat [1]) | max response (KB-3-1) 2.69% | outcome (NIH3T3) | outcome (HACAT [2]) | Potency (HEK293T)

CCCC(N[C@@H](C)C(=O)N1[C@H](C(=O)O)C[C@@H]2CCCC[C@@H]21)C(=O)OCC (stereo partly specified)
inactive: outcome (CRL-7250) | outcome (HEK293) | outcome (HaCat [1]) | outcome (KB-3-1) | outcome (NIH3T3) | outcome (HACAT [2]) | Potency (HEK293T)

O=C(O)CCc1cccc(O[C@@H]2O[C@H](CO)[C@@H](O)[C@H](O)[C@H]2O)c1O
inactive: outcome (CRL-7250) | outcome (HEK293) | outcome (HaCat [1]) | outcome (KB-3-1) | outcome (NIH3T3) | outcome (HACAT [2]) | Potency (HEK293T)

O=S(=O)(NC1CCNCC1)c1cc(S(=O)(=O)c2ccccc2)ccc1C(F)(F)F
inactive: max response (CRL-7250) 1.06% | outcome (HEK293) | outcome (HaCat [1]) | max response (KB-3-1) 3.12% | outcome (NIH3T3) | outcome (HACAT [2]) | Potency (HEK293T)

COc1c(C)c2c(c(O)c1C/C=C(\C)CC/C=C(\C)CCC(=O)O)C(=O)OC2
inactive: max response (CRL-7250) -4.04% | outcome (HEK293) | outcome (HaCat [1]) | outcome (KB-3-1) | max response (NIH3T3) 0.0064% | outcome (HACAT [2]) | Potency (HEK293T)

C[C@@H]1C[C@H](O[C@@H]2O[C@H](CO[C@@H]3OC[C@](O)(CO)[C@H]3O)[C@@H](O)[C@H](O)[C@H]2O)CC(C)(C)[C@H]1/C=C/[C@@H](C)O
inactive: max response (CRL-7250) -2.76% | outcome (HEK293) | outcome (HaCat [1]) | outcome (KB-3-1) | outcome (NIH3T3) | outcome (HACAT [2]) inactive [at 17.4 µM] | Potency (HEK293T)

COCCCNCC1COc2ccccc2O1 (stereo unspecified)
inactive: max response (CRL-7250) 1.45% | outcome (HEK293) | outcome (HaCat [1]) | max response (KB-3-1) 6.68% | max response (NIH3T3) 4.14% | outcome (HACAT [2]) | Potency (HEK293T)

CC(C)[C@H]1CCC(CO)=C[C@@H]1/C=C(\CO)C(=O)O
inactive: max response (CRL-7250) -1.21% | outcome (HEK293) | outcome (HaCat [1]) | max response (KB-3-1) 7.99% | max response (NIH3T3) -1.04% | outcome (HACAT [2]) | Potency (HEK293T)

CC1=CC(=O)CC(C)(C)C1(O)CCC(C)O (stereo unspecified)
inactive: outcome (CRL-7250) | outcome (HEK293) | outcome (HaCat [1]) | outcome (KB-3-1) | max response (NIH3T3) 2.02% | outcome (HACAT [2]) | Potency (HEK293T)

CC(=O)[C@@H]1CC[C@]2(C(=O)O)CC[C@]3(C)C(CCC4[C@@]5(C)CC[C@H](O)C(C)(C)C5CC[C@]43C)C12 (stereo partly specified)
inactive: outcome (CRL-7250) | outcome (HEK293) | outcome (HaCat [1]) | outcome (KB-3-1) | outcome (NIH3T3) | outcome (HACAT [2]) inactive [at 17.4 µM] | Potency (HEK293T)

COc1ccc(C(O[C@@H]2O[C@H](CO)[C@@H](O)[C@H](O)[C@H]2O)C(CO)Oc2ccc(/C=C/CO)cc2OC)cc1O (stereo partly specified)
inactive: outcome (CRL-7250) | outcome (HEK293) | outcome (HaCat [1]) | outcome (KB-3-1) | outcome (NIH3T3) | outcome (HACAT [2]) inactive [at 17.4 µM] | Potency (HEK293T)

CC1CCC2C(C(=O)O)=CC3C(O)C(C)(C)CC123 (stereo unspecified)
inactive: max response (CRL-7250) -11.2% | outcome (HEK293) | outcome (HaCat [1]) | outcome (KB-3-1) | max response (NIH3T3) -3.55% | outcome (HACAT [2]) | Potency (HEK293T)
